# Laboratory results taken from PubChem BioAssay AID687014 (The Scripps Research Institute Molecular Screening Center, 2013).
# The whole screen tested about 370,000 compounds, of which about 6,800 (1.8%) were called active. Many of the other results were omitted from the sample, so actives are more common in it than they were. Values without a mark were called inactive.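 How the source made its calls: active means activation above a cutoff set at the mean of all screened compounds plus 3 SD (cut at about 10% in these data); inactive means the rest.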
# Tested on: Nuclear hormone receptor DAF-12 (Heterodera glycines), GAL4 fusion
# Assay: hgDAF-12 GAL4 fusion reporter activation – cell-based, luminescence, HEK293, UAS-luciferase, primary screen (AID 687014);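 further: 0% = DMSO wells and 100% = sodium butyrate wells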
# Settings: HEK293 GAL4-hgDAF12 UAS-luciferase reporter, agonist luminescence; at 6.8 µM; hits give high values; normalized to butyrate control
row,SMILES,activation
1,O=C(CCCCCN1C(=O)C2C3C=CC(C3)C2C1=O)Nc1ccccc1 (stereo unspecified),8.92%
2,Cc1ccc(C2=CCN(C)C(=O)N2c2ccc(Cl)cc2)cc1,7.34%
3,CS(=O)(=O)N(CC(=O)N/N=C/c1ccccn1)c1ccc(Oc2ccccc2)cc1,2.64%
4,Cc1c(C(C)c2ccccc2O)[nH]c2ccccc12 (stereo unspecified),2.99%
5,CCCNC(=O)c1c(Cl)cnn1-c1ccc(C)cc1,14.5% (active)
6,CCOC(=O)c1csc(CCNC(=O)c2oc3c(Cl)cc(C)cc3c2C)n1,1.98%
7,O=C(CNC(=O)c1ccccc1)OC(C(=O)Nc1cc([N+](=O)[O-])ccc1F)c1ccccc1 (stereo unspecified),6.44%
8,COC1=C[C@H](C(=O)NCCNC(C)=O)[C@H](C)[C@@H](c2ccccc2)CC1=O,-1.27%
9,Fc1cccc(Cl)c1CSc1ccc(-c2ccco2)nn1,10.6% (active)
10,Clc1ccc(Nc2ccc3ccccc3n2)cc1,19.3% (active)
11,Cc1ccc(CSc2nnc(SCC(=O)NN=Cc3cc(Br)ccc3F)s2)cc1,6.25%
12,COC(=O)[C@]12C[C@H](CC(=O)NCc3ccccc3)C(=O)N(CCC3=CCCCC3)C1=C[C@H](C(C)C)O[C@@H]2C1CC1,2%
13,O=C1NC[C@H](CCCCN2C[C@H](Cc3ccccc3)N(Cc3ccccc3)C(=O)C2=O)N(CCc2ccc(O)cc2)C1=O,0.18%
14,CCN(CC)C(=O)CC[C@H]1CC[C@]2(CCCN(Cc3ccc(Cl)cc3)C2)O1,-2.24%
15,O=C(COC(=O)c1ccc(F)cc1)NCCCc1ccccc1,-2.09%
16,Cc1cc2c(=O)n(CC(=O)NCC(=O)Nc3ccc(C(C)C)cc3)cnc2s1,1.17%
17,Cc1cc(NCCc2c[nH]c3ccccc23)ccc1Oc1cccnc1,-6.96%
18,CCCNC(=O)C1CC(=O)N(c2ccc(OCc3ccccc3)cc2)C1 (stereo unspecified),11% (active)
19,CCCC[C@H](C(=O)N(CC)c1ccccc1)[C@@H](O)c1ccc2ccccc2c1,-1.89%
20,CS(=O)(=O)N1CCN(c2cccc(Cl)n2)CC1,-0.95%
21,COCCNC(=O)Nc1ccc2nc(-c3ccco3)c(-c3ccco3)nc2c1,-6.29%
22,CC(C)(C)NS(=O)(=O)c1ccc(NC(=O)C2CCCO2)cc1 (stereo unspecified),-2.61%
23,COc1ccc(/C=C2/C(=O)OCc3cc(OC)c(OC)cc32)c(OC)c1,-3.92%

row,SMILES,activation
1,Cn1ncc2c(NNC(=O)Cc3cccc4ccccc34)ncnc21,-0.95%
2,CC(c1ccccn1)N(CCN(C)C)C(=S)Nc1ccccc1F (stereo unspecified),0.46%
3,Cc1nc(N2CCOCC2)sc1C(=O)NN,-4.56%
4,CN(C)S(=O)(=O)c1cccc(C(=O)N/N=C\c2ccco2)c1,3.58%
5,O=c1c2c(nc3cc(-c4cccc(Cl)c4)[nH]n13)CCCC2,18.1% (active)
6,O=C(N1CCOCC1)N1CC[C@H]2[C@H](CCCN2Cc2ccc(F)cc2)C1,-0.84%
7,C=CCN1[C@H](CC(C)C)COc2cccc(N3CCCC3)c2S1(=O)=O,1.57%
8,COC(=O)c1ccc(/C=C/c2c(-c3ccc(OC)cc3)sc3ccccc23)cc1,0.64%
9,COC(=O)c1ccccc1-n1cc(COC(=O)NCCc2ccccc2)nn1,0.71%
10,Cc1ccc(S(=O)(=O)N(C)c2ccc(OCC(=O)OCC(=O)N(CC#N)c3ccccc3)cc2)cc1,-0.04%
11,CCn1c(=O)n2n(c1=O)[C@@]1(C=C3CCCC[C@H]32)N=C(NC(=O)c2ccccc2)N(Cc2ccccc2)[C@H]1Cc1ccccc1,-2.77%
12,Cc1cc(NC(=O)CSCC(=O)NC(C)c2ccccc2)no1 (stereo unspecified),2.82%
13,CC(C)c1ccc(Nc2nnc(SCC(=O)c3nnc(-c4ccccc4)o3)s2)cc1,17.7% (active)
14,Cc1ccc(N(CC(=O)Nc2cc(C)cc(C)c2)S(=O)(=O)c2cccc3nonc23)cc1,1%
15,CC(=O)c1ccc(S(=O)(=O)NCC2CCN(C(=O)C(=O)c3cccs3)CC2)cc1,-0.16%
16,O=C(Nc1nnc(-c2ccc(Cl)cc2)o1)c1ccccc1Br,3.84%
17,O=C(O)c1cccc(N=NN2CCCCCC2)c1,12.7% (active)
18,CCC(c1ccc(NC(=O)OC(C)(C)C)cc1)c1cc(OC)cc(OC)c1 (stereo unspecified),-1.91%
19,CC(C)C[C@H](NC(=O)CC1CCCC1)C(=O)N1CCC[C@H]1C(=O)NCc1ccccc1,-4.65%
20,CCCN1C(=O)c2[nH]nc(-c3ccccc3)c2C1c1ccccc1 (stereo unspecified),-0.37%
21,CCSc1ccccc1C(=O)Nc1ccc2c(c1)OCO2,3.85%
22,CCc1ccc(Oc2coc3cc(O)ccc3c2=O)cc1,2.19%
23,C[C@@H]1COc2cccc(N3CCCC3)c2S(=O)(=O)N1C,2.34%

row,SMILES,activation
1,Cc1ccc(/C=N/NC(=O)c2sccc2OCc2ccc(F)cc2)cc1,3.63%
2,Cc1ccn(CC(=O)N2N=C(C(F)F)CC2(O)C(F)F)n1 (stereo unspecified),1.75%
3,NC(=O)c1c(NC(=O)c2ccccc2)sc2c1CCCC2,13.5% (active)
4,O=C(Nc1cc(-c2nc3ncccc3o2)ccc1Cl)c1ccco1,2.36%
5,C[C@H](C(=O)N(C)c1ccccc1)[C@@H](O)c1ccc(Cl)cc1,1.73%
6,CCCC1CCC2(CCCN2CCOC(=O)NCc2ccccc2)CC1 (stereo unspecified),-0.9%
7,C=CCN(Cc1ccc2c(c1)OCO2)C(C#CC1CC1)C(C)(C)C (stereo unspecified),0.18%
8,CCOC(=O)c1cccnc1NC(=O)c1ccncc1,2.56%
9,CC(C)CC1NC(=O)c2cc(Cl)ccc2-n2c1nc1ccccc1c2=O (stereo unspecified),-4.04%
10,COC(=O)C1CN(CCc2ccccc2)CCS(=O)(=O)N1Cc1ccc(F)cc1 (stereo unspecified),2.5%
11,CC(C)NC(=S)N1CCN(S(C)(=O)=O)CC1,2.81%
12,Cc1ccc(-c2csc(-c3c[nH]c4ccccc34)n2)cc1,13.1% (active)
13,Nc1ccc(C(=O)Nc2ccccc2N)cc1,66.9% (active)
14,CC(=O)C1(C(=O)Nc2nccs2)CC(c2ccccc2C(F)(F)F)=NO1 (stereo unspecified),0.67%
15,CC(=O)c1ccc(NC(=O)c2cc(-c3cccs3)on2)cc1,1.57%
16,Cc1cccc(OCC(=O)NC2CC(C)(C)NC(C)(C)C2)c1,0.72%
17,CC1=C(C(=O)NC2CC(C)(C)Cc3c2cnn3-c2ccc(C)cc2)OCCO1 (stereo unspecified),-2.28%
18,COc1ccccc1-c1ccc([C@@H]2C[C@H]3[C@H](CON3C)CN2S(=O)(=O)c2cc(Cl)cc(Cl)c2)cc1,4.17%
19,CC(=O)c1ccc(OC(=O)N2CCOCC2)cc1,1.11%
20,COc1cc(/C=C/C(=O)n2cnc3ccccc32)cc(OC)c1OC,-6.48%
21,CCc1c(-c2ccccc2OC)ncn1CCc1ccccc1OC,-2.96%
22,O=C(OCC(=O)N1CCOCC1)c1ccc2ccccc2c1,4.48%
23,COC(=O)C1CN(CC(C)C)CCS(=O)(=O)N1Cc1ccc(F)cc1 (stereo unspecified),-3.03%

row,SMILES,activation
1,CCCNC(=O)CCc1c(C)nc2c(c(C)nn2-c2ccc(C)cc2)c1C,-0.59%
2,O=C(Nc1ccc2ccccc2c1[N+](=O)[O-])c1ccccc1,15.2% (active)
3,CC(C)(C)C1CCC(=NNC(=O)c2ccc(Br)o2)CC1 (stereo unspecified),11.6% (active)
4,CCOC(=O)c1c(C)[nH]c(C2=NNC(=NC(C)COC)SC2)c1C (stereo unspecified),12.9% (active)
5,CC(=O)NC(c1ccccc1)c1nc(-c2cccc(C(C)C)c2)cs1 (stereo unspecified),1.94%
6,Cc1ccc(C2NC(C(=O)O)CS2)cc1 (stereo unspecified),-0.05%
7,CC(=NCC1CCCO1)c1c(O)[nH]c(=O)[nH]c1=O (stereo unspecified),-2.34%
8,COc1cccc(N(C(=O)C2COc3ccccc3O2)C(C(=O)NC2CCCCC2)c2ccc(O)cc2)c1 (stereo unspecified),0.49%
9,O=C(Cc1ccc(Cl)cc1)NC(=S)Nc1ccccc1O,3.46%
10,O=C(NS(=O)(=O)c1cccs1)[C@H]1O[C@@H](n2ccc(=O)[nH]c2=O)[C@H](O)[C@@H]1O,1.66%
11,COc1ccc(-c2cc3ncccc3cn2)cc1,14.3% (active)
12,CC1(c2ccc(Cl)cc2)NC(=O)N(CC(=O)c2ccc3c(c2)OCO3)C1=O (stereo unspecified),-1.6%
13,CSCCC(NC(=O)c1ccco1)C(=O)Nc1cc(C)ccn1 (stereo unspecified),11.9% (active)
14,COc1ccc(-c2cc(-c3nnc(SCc4ccc([N+](=O)[O-])cc4)n3N)[nH]n2)cc1,3.72%
15,CCOc1cc(C(=O)N2CCc3cc(OC)c(OC)cc3C2)ccc1OC(F)F,-2.99%
16,Cc1cc(C)c(S(=O)(=O)N2CCC(C(=O)OCc3c(C)noc3C)CC2)c(C)c1,1.53%
17,Cc1nc2nc(SCC(=O)Nc3cccc(F)c3)[nH]c2cc1Br,0.38%
18,Cc1ccc(-n2nc3cc(C)c(NC(=O)c4cccnc4)cc3n2)cc1,3.33%
19,O=C(OC12CCCN(C1)/C(=C/c1ccccc1)C2)c1ccco1 (stereo unspecified),-2.49%
20,COc1ccc(/C=C2/CCCc3ccccc3C2=O)cc1,16.7% (active)
21,COc1cccc(C(=O)Nc2ccc3nc4n(c(=O)c3c2)CCCCC4)c1,4.15%
22,COc1ccc2c(c1)O/C(=C\c1ccccc1O)C2=O,13% (active)
